We go through seven compounds from PubChem BioAssay (NCI).

What all share (test): NCI-60 one-dose screen, 48 h (100 = growth as untreated, 0 = no growth, -100 = all killed)
The subject of one test is NCI-H23 lung. The settings on record: 10 µM unless noted.
Another test has as its system NCI-H226 lung. The settings on record: 10 µM unless noted.
For the next test, the system named is NCI-H322M lung. The settings on record: 10 µM unless noted.
In the next test the test system is HOP-62 NSCLC. The conditions noted are these: 10 µM unless noted.
A further test has as its system NCI-H460 lung. The conditions noted are these: 10 µM unless noted.
A further test deals with HOP-92 NSCLC. The conditions noted are these: 10 µM.
The next test deals with A549/ATCC NSCLC. The settings on record: 10 µM unless noted.
The next test concerns 786-0 renal. The settings on record: 10 µM unless noted.
The test system of a further test is COLO 205 colon. The conditions noted are these: 10 µM unless noted.
The subject of the next test is DU-145 prostate. The settings on record: 10 µM unless noted.
The subject of a further test is K-562 leukemia. The conditions noted are these: 10 µM unless noted.
Another test deals with MALME-3M melanoma. The conditions noted are these: 10 µM unless noted.
The subject of another test is MDA-MB-231 breast. The settings on record: 10 µM unless noted.
The subject of the next test is RXF 393 renal. The settings on record: 10 µM unless noted.
For the next test, the system named is SF-268 CNS. The conditions noted are these: 10 µM unless noted.
The subject of another test is SF-295 CNS. The settings on record: 10 µM unless noted.
A further test has as its system SF-539 CNS. The conditions noted are these: 10 µM unless noted.
The next test concerns UACC-257 melanoma. The conditions noted are these: 10 µM unless noted.
A further test concerns M14 melanoma. The conditions noted are these: 10 µM unless noted.

The panel holds about 83,000 compounds, 20% with a hit somewhere; the sample as a whole holds those more often.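 Single-concentration screen, 48 h exposure, 96-well plates. Endpoint: percent growth. Below 10 = active.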 Values without a mark were called inactive. Activity calls are given as the source filed them.

In the case of `C[C@@H](Nc1ncnc2ccc(-c3cnc(Cl)c(NS(C)(=O)=O)c3)cc12)c1ccccc1`, the growth with NCI-H23 lung was 55.7%; in the test on NCI-H226 lung it was 64.6%; in the test with NCI-H322M lung, 68.2%; in the test with HOP-62 NSCLC it was 36.8%; in the test on NCI-H460 lung it was 60.5%; in the test with HOP-92 NSCLC it was -1.13% (active). For the same compound, the growth in the test with A549/ATCC NSCLC was 54.2%; in the test with 786-0 renal, 45.4%; in the test on COLO 205 colon, 80.2%; with DU-145 prostate, 34.1%; with K-562 leukemia it was 73.9%; in the test on MALME-3M melanoma, 59.2%. Moreover, the growth with MDA-MB-231 breast was 49%; with RXF 393 renal, -17.5% (active); in the test on SF-268 CNS it was 42.5%; with SF-295 CNS, 46%; in the test on SF-539 CNS it was 44.5%; in the test on UACC-257 melanoma, 60.9%. Further, the growth in the test on M14 melanoma was 69.1%.

For `NC/C(=C/F)COc1ccc2nc(NCc3cccnc3)oc2c1`, the growth is 92.8% in the test on NCI-H23 lung; 94.3% with NCI-H226 lung; 111% with NCI-H322M lung; 77% in the test with HOP-62 NSCLC; 98.8% in the test on NCI-H460 lung; 116% with HOP-92 NSCLC. Moreover, the growth with A549/ATCC NSCLC is 95.3%; in the test on 786-0 renal, 92.5%; with COLO 205 colon, 111%; in the test with DU-145 prostate, 95%; in the test with K-562 leukemia, 109%; in the test on MALME-3M melanoma it was 108%. In addition, the growth is 96% in the test on MDA-MB-231 breast; 66.9% in the test with RXF 393 renal; 93.2% with SF-268 CNS; 99.9% with SF-295 CNS; 91.9% in the test on SF-539 CNS; 95.9% in the test on UACC-257 melanoma. Also, in the test with M14 melanoma, the growth is 103%.

`CC(=O)C1=C(C)NC(NNC(N)=S)=NC1c1ccccc1` (centres undefined): the growth in the test on NCI-H23 lung was 92.8%; with NCI-H226 lung it was 99.7%; in the test on NCI-H322M lung it was 101%; in the test on HOP-62 NSCLC it was 71.8%; in the test with NCI-H460 lung, 104%; with HOP-92 NSCLC, 78.4%. Further, the growth with 786-0 renal is 83%; in the test on COLO 205 colon, 106%; with DU-145 prostate it was 90.9%; in the test on K-562 leukemia it was 113%; with MALME-3M melanoma, 110%; in the test on MDA-MB-231 breast, 77%. The growth in the test with RXF 393 renal was 45.5%; in the test on SF-268 CNS it was 84.8%; with SF-295 CNS, 102%; in the test with SF-539 CNS it was 96.7%; with UACC-257 melanoma, 104%; in the test on M14 melanoma, 92.9%.

With `CCCn1cnc2c(c1=N)C(c1ccc(F)cc1)c1sc3c(CC)cccc3c1O2` (centres undefined), the growth was 12.4% in the test on NCI-H23 lung; -2.38% (active) in the test on NCI-H226 lung; 52% with NCI-H322M lung; 28.2% with HOP-62 NSCLC; 2.7% (active) with NCI-H460 lung; 34.2% with HOP-92 NSCLC. Further, the growth in the test on A549/ATCC NSCLC was 17%; in the test on 786-0 renal, 5.1% (active); with COLO 205 colon, -51.5% (active); in the test with DU-145 prostate, 4.9% (active); with K-562 leukemia, 6.04% (active); in the test with MALME-3M melanoma, 54.6%. For the same compound, the growth was -19.8% (active) in the test on MDA-MB-231 breast; -17.3% (active) in the test with RXF 393 renal; 18.8% with SF-268 CNS; 7.42% (active) in the test on SF-295 CNS; -25.6% (active) in the test with SF-539 CNS; 65.5% with UACC-257 melanoma. Also, the growth in the test with M14 melanoma is 13.3%.

On to `O=C(CSc1nc2ccccc2c(=O)n1-c1ccc(Cl)cc1)N/N=C/c1ccc(N2CCCCC2)cc1`, for which the growth with NCI-H23 lung was 65.9%; in the test on NCI-H226 lung, 38.2%; in the test on NCI-H322M lung, 77%; with HOP-62 NSCLC, 18.4%; with NCI-H460 lung, 9.74% (active); in the test on HOP-92 NSCLC, 62.3%. Besides, the growth was 49.4% in the test on A549/ATCC NSCLC; 7.2% (active) with 786-0 renal; 82.1% with COLO 205 colon; 29.1% in the test with DU-145 prostate; 73.6% in the test with K-562 leukemia; 64.2% in the test with MALME-3M melanoma. In addition, the growth with MDA-MB-231 breast is 72%; in the test with SF-268 CNS it was 34.7%; in the test on SF-295 CNS, 76.4%; with SF-539 CNS, 41.3%; with UACC-257 melanoma it was 97.1%.

With `C[C@@H](Nc1c(C#N)cnc2ccc(-c3cnc(Cl)c(NS(C)(=O)=O)c3)cc12)c1ccccc1`, the growth in the test with NCI-H23 lung was 6.8% (active); with NCI-H226 lung, -3.88% (active); with NCI-H322M lung, 12.1%; in the test on HOP-62 NSCLC, 11.6%; in the test on NCI-H460 lung, 2.56% (active); in the test with HOP-92 NSCLC it was -14.5% (active). The growth in the test with 786-0 renal was 4.25% (active); in the test on COLO 205 colon, 16.5%; in the test on DU-145 prostate, 7.73% (active); in the test with K-562 leukemia it was 15.3%; in the test on MALME-3M melanoma it was -12.9% (active); in the test with MDA-MB-231 breast it was 11.5%. Further, the growth in the test with RXF 393 renal is -40.2% (active); in the test on SF-268 CNS, -1.52% (active); with SF-295 CNS, -20.8% (active); in the test on SF-539 CNS, -20.7% (active); with UACC-257 melanoma, 14.8%; in the test on M14 melanoma, 4.3% (active).

Take `Cc1ccc(NC(=O)CNc2cc(C(N)=O)cc(F)c2C)c(Cl)c1`: the growth was 86.9% in the test on NCI-H23 lung; 80.5% with NCI-H226 lung; 102% with NCI-H322M lung; 71.8% with HOP-62 NSCLC; 102% with NCI-H460 lung; 74.9% with HOP-92 NSCLC. The growth is 91.9% in the test with A549/ATCC NSCLC; 92.9% in the test on 786-0 renal; 112% in the test on COLO 205 colon; 87.2% in the test on DU-145 prostate; 94.2% in the test with K-562 leukemia; 106% in the test with MALME-3M melanoma. For the same compound, the growth with MDA-MB-231 breast is 67%; with RXF 393 renal, 36.2%; with SF-268 CNS it was 81.7%; in the test on SF-295 CNS, 101%; with SF-539 CNS, 89.8%; in the test on UACC-257 melanoma it was 107%. Also, the growth with M14 melanoma was 103%.
